Among all 340,000 compounds or so, about 3,300 (0.97%) were called active. Roughly 9% stayed inconclusive and do not appear here. Calls follow the shape of the dose curve; as a rule, active = well fitted inhibition curve with a large enough effect; inconclusive = small, poorly fitted or top-dose-only effect, or effect the other way; inactive = flat fitted curve, though single readings scatter. The list shows a part of the results.
Experiment: qHTS Assay for Modulators of miRNAs and/or Inhibitors of miR-21; also: nearly all actives have a fitted effect of over 55% in size
Details: HeLa miR-21-FLuc reporter, luciferase luminescence, 48 h; actives lower the signal
Description: MLSCN Grant: 1 R21 NS059478-01 Assay Provider: Qihong Huang, The Wistar Institute NCGC Assay Overview: MicroRNAs (miRNAs) are endogenously encoded small (~20-25 nucleotides), nonprotein-coding RNAs that are involved in post-transcriptional repression of target messenger RNAs (mRNAs) (Le and Hannon, 2004). Estimated to be involved in the regulation of 30% of all protein-coding mRNAs (Filipowicz et al., 2008), miRNAs play a significant role in many biological processes including cellular differentiation and tissue development (Ghildiyal and Zamore, 2009).
NCGC Assay Protocol Summary: Reagents: HeLa cells stably expressing firefly luciferase (FLuc) under the control of a CMV promoter (upstream) and a miR-21 binding sequence directly downstream of the gene. These cells endogenously express miR-21. Control compounds used were compound C3 (provided by collaborator), N6-phenyladenosine (MP Biomedicals, 0215379625), and DMSO. Assay Summary: 6uL of HeLa miR-21-FLuc cells in assay buffer (DMEM, Invitrogen #21063-029; 10% FBS, HyClone #SH30071.03) were dispensed at 2000cells/well (3.3 x 10^5 cells/mL) into Greiner solid-white TC-treated 1536-well plates using a Multidrop Combi (Thermo Fisher Scientific). Plates were incubated for one hour at 37 degree Celsius, 95% humidity, 5% CO2. These assay plates were then treated with 23nL of compound or DMSO using a Kalypsys pin tool, which allows for delivery of a 24-point titration of each compound to the assay plate, with a final compound concentration ranging from approximately 40uM to 5pM. Assay plates were then incubated for 48 hours. After incubation, plates were allowed to come to RT for one hour prior to delivery of 3uL of 3X luciferase detection reagent. After a 15 minute incubation to allow for cell lysis, luciferase activity was measured using a ViewLux CCD imager (PerkinElmer), with an average exposure time of 2-12 seconds. Keywords: NIH Roadmap, MLPCN, MLSMR, qHTS, miR-21, microRNA, firefly luciferase, FLuc.
Potency is read from the fitted curve at half-maximal effect.

Potency, active:
CCOC(=O)C1(Cc2ccccc2)CCCN(C(=O)c2cnn(CC)c2)C1 (stereo not given) 9.27 µM
Clc1ccccc1OCc1nnc(-c2ccccc2)o1 7.36 µM
COc1ccccc1Nc1nc(N)nc(CSC(=S)N2CCOCC2)n1 16.5 µM
COC(=O)c1ccc(NN=Nc2ccc(C)cc2)cc1 2.07 µM
Cc1ccc(-c2nnc(NC(=O)c3ccco3)s2)cc1 1.47 µM
COC(=O)N/N=C\c1c(C)nn(-c2ccccc2)c1Cl 7.36 µM
Cc1cc(Cl)c2oc(C(=O)N3CCN(C(=O)c4ccco4)CC3)c(C)c2c1 14.7 µM
Cc1ccc(CNC(=O)Nc2ccccc2)c(C)c1 1.65 µM
CCCC(=O)N(CCN1CCOCC1)c1nc2cc(C)c(C)cc2s1 2.33 µM
COc1cccc(NC(=O)c2c(-c3ccc(C)cc3)nnc3ccccc23)c1 4.65 µM
O=C(c1ccccc1)c1c(O)nc(-c2ccccc2)n(-c2ccccc2)c1=O 13.1 µM
COc1cc(/C=N/Nc2ccc(C(=O)O)cc2)cc(OC)c1OC 2.33 µM
Cc1ccc(NC(=O)Nc2ccc3c(c2)nc(C)n3C)cc1C 1.17 µM
Cc1cccc(NC(=O)c2cc(-c3cc(C)ccc3O)n[nH]2)c1 1.04 µM
COc1cccc(COc2ccc3c(C)cc(=O)oc3c2)c1 2.07 µM
Cn1c(-c2cc3ccc(OC(=O)C(C)(C)C)cc3oc2=O)nc2ccccc21 3.69 µM
O=C(Nc1nnc(SCc2c(Cl)cccc2Cl)s1)C1CCCO1 (stereo not given) 18.5 µM
CCOCCCNC(=O)c1cccc(OC2CCN(S(C)(=O)=O)CC2)c1 5.85 µM
O=C(NC1CCCC1)c1cc(-c2ccc(Cl)cc2)on1 1.65 µM
C=CCN=c1scc(C)n1/N=C/c1ccc(O)c(O)c1 11.7 µM
Cc1ccc(C(=O)Cc2nnc(C)s2)cc1 4.14 µM
O=C(c1ccc(-c2cccc(Cl)c2Cl)o1)N1CCOCC1 4.65 µM
O=C(Nc1ccc(Cl)cn1)c1ccc2c(Cl)c3c(nc2c1)CCC3 0.185 µM
O=C(O)C1CC=CCC1C(=O)NCCc1csc(-c2ccccc2)n1 (stereo not given) 18.5 µM
O=C1c2ccccc2S(=O)(=O)N1CC1CC(c2ccc(Cl)cc2)=NO1 (stereo not given) 2.93 µM
O=C1c2ccccc2S(=O)(=O)N1CC1CC(c2ccccc2Cl)=NO1 (stereo not given) 4.14 µM
O=C(COC(=O)Cn1cnc2ccccc21)Nc1ccc2c(c1)C(=O)c1ccccc1C2=O 2.07 µM
COc1ccc(Nc2ncnc3c2c(C)c(C)n3CCO)cc1 0.736 µM
Cc1c(C)n(CCO)c2ncnc(Nc3ccc(F)cc3)c12 14.7 µM
COc1ccccc1Nc1ncnc2c1c(C)c(C)n2CCO 14.7 µM
